# Sampled rows, rich in hits. Any-hit rate of the full collection: about 21%.
# ClpP mod: qHTS Assay for Activators of ClpP; ATP-dependent Clp protease proteolytic subunit (Bacillus subtilis (strain 168)), P80244; purified B. subtilis ClpP, FRET peptide cleavage, 20 min; Potency, µM (titrated, usually from 57.5 µM), without a hit: at the top dose activity change, negative = active; 340,000 tested, 1.9% active; active = well fitted falling curve with a large enough effect; inconclusive = small, poorly fitted or top-dose-only effect; inactive = no such curve, though single readings can be large or run the other way; note: potency is the fitted concentration of half-maximal effect; the source files actives as falling curves though it sought activators and does not explain the sign; nearly all actives have a fitted effect of over 65% in size
#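 Buffer: 100 mM Tris/HCl pH8, 100 mM KCl, 0.05% low protease BSA, 2.5% glycerol, 0.01% Tween-20. ClpP 10 microg/mL final; 20 min RT; delta FRET normalized to ADEP and DMSO controls.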
# IL1B secr inh: inflammasome signaling inhibition, IL-1 beta readout. activity change, % at 57.5 µM. 360,000 tested, 4.7% active. THP-1 LPS/ATP IL-1B secretion, AlphaLISA, 16 h; active compounds read low; in the data active = activity change below about -50%; inconclusive = mostly about -30% to -49%; note: % is set by controls: 0 for no effect and ±100 for the full control effect
#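 Secreted IL-1B measured by AlphaLISA bead assay after 16 h compound exposure of THP-1 cells; compounds (final up to 57.5 uM) added 1 h before LPS (250 ng/mL) and ATP (1.25 mM) stimulation; lower signal means less secretion.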
# DT40 TDP1 no CPT: qHTS for Inhibitors of human tyrosyl-DNA phosphodiesterase 1 (TDP1): qHTS in cells in absence of CPT | Potency, µM (top dose mostly 46.2 µM), inactives show at the highest dose activity change, negative = growth inhibition, actives largely listed as inhibitors | AID 686978, 2013 | 420,000 tested, 15% active | DT40 Tdp1-/- hTDP1 cells, no CPT, ATP luminescence, 48 h; note: potency is the fitted concentration of half-maximal effect; % is set by controls: 0 for no effect and ±100 for the full control effect; nearly all actives have a fitted effect of over 55% in size
#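 Seeded 400 DT40-hTDP1 cells/well (vehicle DMSO, no 20 nM CPT); pinned compounds; ≥48 hr at 37 °C; CellTiter-Glo luminescence as viability measure.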
# DRD3 agonist: D3 dopamine receptor (human) agonism; D3R DiscoveRx beta-arrestin cells, luminescence, 90 min; max activation, %; 410,000 tested, 0.58% active; AID 652048; in the data active = max activation above about 30%; note: 0% is about no effect
#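 Cells at 1500/well, incubated overnight, then treated with pinned compounds (dopamine as control) for 90 min at 37 degrees C. DiscoveRx reagent added for 30 - 60 minutes at room temperature; luminescence read.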
# D3 antag: blocks the human D3 dopamine receptor; D3R cells, DiscoveRx beta-arrestin luminescence, antagonist mode; active compounds read low; max response, negative = inhibition, %; 360,000 tested, 2.5% active; in the data active = max response below about -50%; inconclusive = no clear call, values can overlap the other calls; note: % is set by controls: 0 for no effect and ±100 for the full control effect
#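 Cells expressing the human receptor were seeded at 1500 cells/well, incubated overnight at 37 degrees C in 5% CO2, then exposed to library compounds with dopamine controls for 90 minutes at 37 degrees C before luminescent detection.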
# TDP1 cell CPT: growth inhibition of DT40 Tdp1-/-;hTDP1 cells with camptothecin (screen for TDP1 inhibitors). chicken DT40 Tdp1-/-;hTDP1 cells + 20 nM CPT, ATP luminescence, 48 h. Potency, µM (top dose mostly 46.2 µM), for the others: top-dose activity change, negative = growth inhibition, actives largely listed as inhibitors. 420,000 tested, 12% active. AID 686979; note: potency is the fitted concentration of half-maximal effect; % is set by controls: 0 for no effect and ±100 for the full control effect; nearly all actives have a fitted effect of over 55% in size
#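 Chicken DT40 Tdp1-/- cells stably complemented with human TDP1 were seeded at 400 cells/well in medium containing 20 nM camptothecin, exposed to pin-transferred compounds, and grown at 37 °C for at least 48 hr. Viability was read as ATP luminescence.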
# Numbers without * were called inactive; u = inconclusive; x = no result shown. Unless noted, calls come from the whole dose curve; as a rule, active = well fitted inhibition curve with a large enough effect; inconclusive = small, poorly fitted or top-dose-only effect; inactive = flat fitted curve, though single readings scatter.
SMILES,ClpP mod,IL1B secr inh,DT40 TDP1 no CPT,DRD3 agonist,D3 antag,TDP1 cell CPT
O=C(CCNS(=O)(=O)c1ccccc1C(F)(F)F)NCCCc1ccccc1,-0.2%,-3.5,1.7%,5.4,-5.5,-20.4%
O=C(C[C@H]1C[C@H](C(=O)N2CCOCC2)[C@@]2(CCC3CCCC3)c3[nH]c4cc(-c5ccco5)ccc4c3CCN2C1=O)NCC12CC3CC(CC(C3)C1)C2,4.0%,u,u,7.4,0.0,14.6µM*
COc1cccc(Cn2c(=O)c(-c3cccs3)nc3cnc(OC)nc32)c1,x,x,10.9%,x,x,-6.3%
O=C(NNS(=O)(=O)c1ccccc1)c1cccc([N+](=O)[O-])c1,1.9%,13.3,4.4%,3.0,9.1,7.1%
COc1ccc(-c2cc(C3CCN(c4cc(Cl)nc(N)n4)CC3)[nH]n2)cc1,-1.5%,u,23.1µM*,37.5*,20.6,23.1µM*
CCCN1C(=O)/C(=C/c2ccc(N3CCOCC3)cc2)NC1=S,0.8%,21.9,14.6µM*,1.4,-0.5,u
O=C(CSc1nnc(-c2ccccn2)n1Cc1ccco1)c1ccc(Cl)cc1,0.8%,-2.8,29.1µM*,6.6,u,16.4µM*
COc1ccc(-c2cc(C(=O)NC3CCCC3)c3ccccc3n2)cc1,4.2%,13.0,u,-8.6,-9.8,u
O=C(CCl)NC1CCCc2ccccc21 (centres undefined),x,-98.3*,18.4µM*,4.4,9.6,14.6µM*
CCn1ncc(Cl)c1C(=O)NC(=S)Nc1ccccc1Br,-0.8%,-85.2*,-21.6%,4.2,-1.1,1.7%
O=C1c2[nH]nc(-c3ccccc3O)c2C(c2ccccc2F)N1Cc1ccco1 (centres undefined),-0.1%,75.2,u,1.0,-2.6,u
Clc1cccc(C2=NC(c3cccs3)=Nc3ccc(Br)cc3N2)c1,0.7%,x,14.6µM*,-11.8,x,16.4µM*
O=C(/C=C/c1cccs1)Nc1cccnc1,0.5%,0.3,-13.9%,1.0,-0.7,-16.3%
CCN1/C(=C/c2ccc3ccccc3[n+]2CCCS(=O)(=O)[O-])C=Cc2cc(C)ccc21,x,5.2,u,-6.9,-23.0,u
O=C(NC(Cc1ccccc1)c1ccc2c(c1)OCCCO2)c1ccccc1 (centres undefined),-3.6%,-21.2,-21.4%,-20.4,-26.0,-21.5%
CC(C)c1cc(-c2cc(C(=O)NCc3ccccc3)on2)nc(NCC2CC2)n1,31.6µM*,-18.1,u,7.9,18.4,u
CN(CC(=O)Nc1ccccc1Br)C(=O)c1ccccc1OCc1ccccc1Cl,x,-82.2*,18.4µM*,6.0,0.2,u
COc1ccc(N=C2CCS(=O)(=O)c3sccc32)cc1,1.3%,-6.9,u,8.1,9.4,9.2µM*
Cc1ccc(/C(N)=N/OC(=O)c2ccc3c(c2)OCO3)cc1,u,-0.5,u,-9.6,-22.8,-10.7%
C[C@H]1COC(=O)[C@@H](CC(=O)OC(C)(C)C)C/C=C\C[C@@H](CC(=O)N[C@H](CO)Cc2ccccc2)C(=O)N1,-0.8%,2.1,u,-6.3,-4.5,u
Cc1ccc(S(=O)(=O)N2CCOCC2)cc1NC(=O)CNCc1ccccn1,-1.9%,15.8,23.0%,51.8*,1.4,u
CC(C)c1ccc(NC(=O)c2ccc(CN3CC(=O)N4CCCCC4C3=O)cc2)cc1 (centres undefined),-0.5%,x,16.4µM*,-2.0,x,u
CC(C)Cn1c(SC(C)C(=O)Nc2ccc3c(c2)OCCO3)nc2ccccc2c1=O (centres undefined),-2.0%,-13.9,u,9.2,-3.7,29.1µM*
Fc1cccc(NC(=S)NNc2c3ccccc3nc3ccccc23)c1,x,7.0,0.92µM*,1.0,-8.9,1.3µM*
O=C(NC(=S)NCCc1ccccc1)c1ccco1,1.0%,6.7,u,3.7,4.1,u
SMILES,ClpP mod,IL1B secr inh,DT40 TDP1 no CPT,DRD3 agonist,D3 antag,TDP1 cell CPT
Cc1ccc(OCC(O)CN2CCCC2)cc1 (centres undefined),-0.5%,12.7,0.9%,-21.0,-6.6,6.6%
Cc1ccc(S(=O)(=O)N2CCCCC2)cc1C(=O)OC(C)C(=O)NC1CCCCC1C (centres undefined),17.6%,-15.6,u,-11.1,-9.4,u
COc1cc([N+](=O)[O-])cc(/C=N/NC(=O)CSc2nnc(-c3ccccc3)n2C)c1O,x,-1.0,-2.3%,-5.2,-51.9*,-6.5%
O=C(CNC(=O)c1ccc(Cl)cc1)OCC(=O)N1CCCC1,-0.1%,6.1,-10.2%,3.5,-1.3,13.5%
CC(=O)c1ccc(OCCCC(=O)NNC(=O)c2ccccn2)cc1,1.5%,138.2,14.6µM*,-14.5,-19.0,u
Cn1c(=O)[nH]c(=O)c2c1nc(Br)n2CCCSc1nc2ccccc2o1,-1.0%,32.5,25.9µM*,1.3,16.7,u
Brc1cccc(CNc2nc3ccccc3n2CCN2CCCCC2)c1,-2.0%,-29.7,u,-18.8,-18.1,u
COc1cccc(N2C(=O)CC(N3CCN(S(=O)(=O)c4ccccc4[N+](=O)[O-])CC3)C2=O)c1 (centres undefined),0.5%,8.2,8.4%,-2.2,8.8,0.0%
CC(=O)NCC1CCCN(C(=O)c2ccc(OC3CCN(Cc4ccccn4)CC3)cc2)C1 (centres undefined),-0.7%,27.8,17.9%,21.4,5.6,-7.4%
Cn1nc(C(F)(F)F)c(C#N)c1N1CCN(c2ccc(F)cc2)CC1,14.1µM*,-11.6,20.6µM*,-10.1,u,u
O=C(COC(=O)/C=C/c1ccc(OC(F)F)cc1)Nc1ccc(N2CCOCC2)cc1,0.9%,-0.6,-29.6%,-3.2,-6.5,-17.0%
COc1ccc(C(=O)Sc2ccc(Cl)cc2)cc1OC,4.0%,-83.6*,11.6µM*,-18.2,0.0,8.2µM*
CCCCn1c(N)c(N(CC(C)C)C(=O)c2oc3ccc(Br)cc3c2C)c(=O)[nH]c1=O,x,u,-28.6%,-0.1,-3.2,-17.3%
S=C(c1ccc(Br)cc1)N1CCN(Cc2ccccc2)CC1,1.2%,-8.1,u,-43.6,-77.6*,u
O=C(COC(=O)CNC(=O)c1ccccc1)Nc1ccc2c(c1)OCO2,x,-8.3,-1.4%,-0.9,-17.3,13.2%
